# Hit rate of the full screen: of about 48,000 compounds, about 13,000 (27%) showed an effect of 50% or more. This is one part of the list.
# System: Wolbachia pipientis
# Assay: Anti-Wolbachia Cell-Based Screen
# Assay type: functional
# Parameters: scale not given: in the data most compounds retested in dose-response had high values
# Details: 5 µM
row,Structure (SMILES),Percent Effect
1,O=C(Cc1ccccc1)NCCNCc1cccc(O)c1,87.97%
2,COc1ccc(-c2cnc(NC(C)=O)[nH]2)cc1,-6.695%
3,O=C(CCC1CCCO1)NCCCO (stereo not given),-3.139%
4,CCCNC(=O)C1CCN(CC2(O)CCC(C)CC2)CC1 (stereo not given),-9.033%
5,Cn1c(=O)oc2cc(Nc3nccnc3C#N)ccc21,-0.7115%
6,CCOC(=O)CNC(=O)N1CCC(OC)c2ccccc2N(C)C(=O)C1 (stereo not given),109.7%
7,COCC(=O)N1CCCn2c(CN3CCCC3)nnc2C1,85.92%
8,CC(NC(=O)OC(C)(C)C)c1nnc(S(=O)(=O)Cc2ccc(Cl)cc2)o1 (stereo not given),137.4%
9,Cc1ccn(CC(=O)NCCCOc2ccccc2F)c(=O)c1,116.2%
10,CCCS(=O)(=O)N1CCN(c2cc(-n3cnc(C)c3C)nc(C)n2)CC1,2.706%
11,O=C([C@@H]1CCO[C@@H]2CCN(Cc3ccco3)C[C@H]21)N1CCCCO1,1.589%
12,Cc1cc(C)c(CNC(=O)N2CCCC2c2ccc(F)cc2)c(=O)[nH]1 (stereo not given),86.68%
13,Cc1ccc(N2CCCC(N(C)Cc3nc(C)c(C)o3)C2)nn1 (stereo not given),-10.05%
14,CCc1nnc(CNC2CCCN(Cc3noc(C4CC4)n3)C2)o1 (stereo not given),121.7%
15,Cc1c(CN2CCCC(c3[nH]ncc3S(C)(=O)=O)C2)cnn1C (stereo not given),3.915%
16,CCc1ncncc1C(=O)N1CCN(Cc2cscn2)CC1,108.1%
17,Cc1ccc(C(=O)N2CCO[C@H]3[C@H](OCCN(C)C)CC[C@@H]32)cn1,110.3%
18,CNS(=O)(=O)c1ccc(C(=O)N2CCCC2Cc2ccccc2)o1 (stereo not given),9.44%
19,CCS(=O)(=O)N1CCc2c(CN(C)Cc3ccco3)cncc2C1.Cl.Cl,0.2646%
20,COc1cccc2c1OCC(CNC(=O)Cn1ccnc1C)C2 (stereo not given),-7.516%
21,Cn1cc(C2CCCN2Cc2csc(-c3ccsc3)n2)cn1 (stereo not given),2.773%
22,Cc1cc(CNC(=O)NC(C)c2ccccc2)no1 (stereo not given),-4.939%

row,Structure (SMILES),Percent Effect
1,CC1CCCN(C(=O)c2ncncc2Cl)C1 (stereo not given),-8.48%
2,O=C(COc1ccc2c(c1)CCC2)N1CCOCC1c1ncon1 (stereo not given),-4.669%
3,COc1cc(C(=O)N2Cc3cnc(C(C)(C)C)nc3C2)ccn1,-33.89%
4,Cc1csc2c(N3CCC(NCCCc4cnn(C)c4)CC3)ncnc12,-7.863%
5,CCc1nc(CNc2ccc(C(=O)N3CCSCC3)cc2C)no1,92.2%
6,CN(Cc1cccnc1)C[C@@H]1OC[C@H]2CN(Cc3ccco3)CC[C@H]21.O=C(O)C(F)(F)F.O=C(O)C(F)(F)F.O=C(O)C(F)(F)F,9.505%
7,CCc1c(C(=O)N2CCN(CC(N)=O)CC2)cnn1C(C)(C)C,15.08%
8,COc1ccc2[nH]nc(CN3CCC(C(C)N4CCCC4)CC3)c2c1 (stereo not given),-10.16%
9,Cl.Cl.O=C(NCc1cncc2c1CCN(Cc1ccoc1)C2)C1CC1,-1.129%
10,CN1CCC(N(C)CCC(=O)N2CCC(Oc3ccc(Cl)cc3)CC2)C1 (stereo not given),-10.05%
11,Cc1csc(CNc2cnn(CC(F)(F)F)c2)n1,0.5328%
12,O=C(CN1CCN(C(=O)c2cccc(-c3ccoc3)c2)CC1)C1CC1,-1.743%
13,CCn1cc(S(=O)(=O)N2CCCC3(CC=CNC3=O)C2)cn1 (stereo not given),97.1%
14,O=C(O)C(F)(F)F.O=S(=O)(C1CC1)N1C[C@H](Oc2ccccn2)[C@H]2OCCC[C@H]21,9.296%
15,CCc1nc(CN2CCCC(NCCn3cncn3)C2)no1 (stereo not given),25.84%
16,COc1ccc(CN2CCCC(n3cccn3)C2)c(Cl)c1OC (stereo not given),1.14%
17,CS(=O)(=O)c1nccn1CCOc1ccccc1F,21.64%
18,C[S+]([O-])c1cccc(NC(=O)N(CCC#N)Cc2ccccn2)c1 (stereo not given),-5.424%
19,COc1ccc(S(=O)(=O)N2CCCC3(CCCN3S(C)(=O)=O)C2)cc1 (stereo not given),-14.23%
20,COc1c(C2CCCN2C(=O)c2cnc[nH]2)c(C)nn1C (stereo not given),99.16%
21,Cc1cc(NC(=O)C(C)Nc2cccc(COCc3ccco3)c2)no1 (stereo not given),96.95%
22,O=C(O)C(F)(F)F.O=C(O)C(F)(F)F.O=C(O)c1cc2c(nc1NCC1CC1)CCN(C1CCOC1)CC2 (stereo not given),-1.204%

row,Structure (SMILES),Percent Effect
1,CC(C)NC(=O)C1(CC2CC(c3ccc(F)cc3)=NO2)CCNCC1.O=C(O)CC(O)(CC(=O)O)C(=O)O (stereo not given),90.44%
2,Cc1csc(C(C)(C)NCC(=O)N2CCCC(C(F)(F)F)C2)n1 (stereo not given),-11.49%
3,CCn1cnnc1C1CCN(C(=O)c2ccc(Cl)s2)CC1,1.567%
4,CCS(=O)(=O)c1ccc(N2CCC(NC(=O)c3ccccn3)CC2)cc1,1.284%
5,CCCC(=O)N(C)Cc1cccc(OC(C)C)c1,0.3075%
6,Cc1ccccc1OCCCC(=O)NCc1ccnc(O)c1,0.1065%
7,CCOc1cccc(NC(=O)c2cnc(C)cn2)n1,87.8%
8,CCOc1cccc(CCNC(=O)Cc2cccc(O)c2)n1,19.48%
9,CCOC1COC2(CCN(S(=O)(=O)c3ccc(F)cc3)CC2)C1 (stereo not given),-48.73%
10,CC(c1ccco1)N(C)C(=O)NCCOc1ccc(C#N)cc1 (stereo not given),99.5%
11,CS(=O)(=O)N1CCN(C(=O)c2cnn3c2OCCC3)CC1,124.7%
12,NC(=O)CCC1CCCN(c2ccc3c(Cl)ccnc3c2F)C1 (stereo not given),-4.467%
13,Cc1cnn(CCNCc2c(C)nn(Cc3ccccc3)c2C)c1,-5.977%
14,CCNC(=O)c1cnc(Sc2nccn2C)c(Cl)c1,-8.333%
15,CC(C)n1cc(CN2CCCN(C(=O)COC3CCCC3)CC2)cn1,98.23%
16,COCCN1C(=O)C2(CCC(C(=O)Nc3ccc(F)cc3)CC2)N=C1C (stereo not given),17.41%
17,Cc1nn2c(N3CCC(O)C3)cc(-c3ccccc3)nc2c1C (stereo not given),3.691%
18,Cc1noc(C2CCCCN2C(=O)C2CCN(C(C)C)CC2)n1 (stereo not given),-32.36%
19,O=C(O)C(F)(F)F.O=C(c1cnccn1)N1C[C@@H]2CCN(c3cccnc3)C[C@@H]2C1,-9.697%
20,COc1ccc(F)c(F)c1C(=O)N1C[C@@H](CN(C)CCO)[C@@H](CO)C1,-3.681%
21,CC1CCc2nc(O)c(C(=O)NCc3ccccc3F)cc2C1 (stereo not given),-2.667%

# — ChEMBL document CHEMBL3988442, “University of Dundee, Small-Polar-MMV Screening Library” (2021)
